In PubChem BioAssay (Tox21):
Records with an inconclusive call do not appear. The source made the active and inactive calls. Unless noted, the call rests on the fitted dose curve; in most records, active means well fitted curve in the direction sought with a large enough effect in the repeat runs; inconclusive means weak or mixed curves; inactive means no such curve, though single readings can be large; an effect the other way counts as inactive or inconclusive. Starred links: 1 amine or outer side, 2 acyl side, 3 side chain; linkers in the order of their positions; H or OH if unused. Positions of bridges follow the written chain, without caps; N, C: chain ends. Non-standard residues stand in square brackets, D forms with d. Residues, ends and D or L forms follow the SMILES beside them. *: point of attachment. X5 = NC1=N[C@@H]([C@H](N[*:1])C(=O)[*:2])C[C@H](O)N1; ΔAla(Z-3-ureido) = NC(=O)N/C=C(\N)C(=O)O; β3hOrn = NCCC[C@H](N)CC(=O)*; Dap = NC[C@H](N)C(=O)O

Key:
[1] = qHTS assay to identify aromatase inhibitors - cell viability counter screen (AID 743084);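 further: cells stimulated with testosterone during compound exposure; nearly all actives have a fitted effect of over 55% in size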
[2] = molecular target: Aryl hydrocarbon receptor (Homo sapiens) (UniProt P35869); experiment: qHTS assay to identify small molecule that activate the aryl hydrocarbon receptor (AhR) signaling pathway (AID 743085);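 further: HG2L7.5c1 human HepG2 liver cells with stably integrated DRE-driven firefly reporter; series mostly up to about 70 µM; nearly all actives have a fitted effect of over 15% in size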
Chain of Aryl hydrocarbon receptor (Homo sapiens) (P35869 whole entry, looked up): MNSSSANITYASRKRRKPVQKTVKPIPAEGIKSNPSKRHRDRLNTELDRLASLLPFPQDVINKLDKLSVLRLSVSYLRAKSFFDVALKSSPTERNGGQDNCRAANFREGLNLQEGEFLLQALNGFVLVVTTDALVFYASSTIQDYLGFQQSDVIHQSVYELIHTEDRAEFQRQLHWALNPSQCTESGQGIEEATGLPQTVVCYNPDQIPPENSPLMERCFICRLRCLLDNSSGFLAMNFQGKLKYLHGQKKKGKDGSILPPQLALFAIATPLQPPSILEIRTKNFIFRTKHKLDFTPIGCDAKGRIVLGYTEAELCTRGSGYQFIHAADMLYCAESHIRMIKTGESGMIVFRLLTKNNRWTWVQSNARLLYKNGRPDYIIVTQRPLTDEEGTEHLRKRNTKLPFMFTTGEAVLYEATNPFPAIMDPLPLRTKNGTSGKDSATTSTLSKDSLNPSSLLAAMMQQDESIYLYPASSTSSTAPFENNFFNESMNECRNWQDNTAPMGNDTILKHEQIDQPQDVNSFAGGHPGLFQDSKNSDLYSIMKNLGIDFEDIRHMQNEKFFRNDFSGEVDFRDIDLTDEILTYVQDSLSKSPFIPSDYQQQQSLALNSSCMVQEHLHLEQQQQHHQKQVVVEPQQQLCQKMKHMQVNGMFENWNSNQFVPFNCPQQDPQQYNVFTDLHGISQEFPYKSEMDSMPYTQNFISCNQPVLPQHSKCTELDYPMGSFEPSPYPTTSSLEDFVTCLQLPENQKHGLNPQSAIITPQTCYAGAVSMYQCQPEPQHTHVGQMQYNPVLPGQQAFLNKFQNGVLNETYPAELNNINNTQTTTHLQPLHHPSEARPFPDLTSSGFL
How it was run: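 Cell line HG2L7.5c1 (human hepatoma, 20× DRE-luc). Plated, 5 h 37C, compound/DMSO added, 24 h 37C. CellTiter-Fluor 30 min 37C → fluorescence; then ONE-Glo 30 min RT → luminescence.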

[3] = qHTS assay to identify small molecule that activate the aryl hydrocarbon receptor (AhR) signaling pathway - cell viability counter screen (AID 743086);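 further: HepG2 liver cells carrying the AhR DRE luciferase reporter; series mostly up to about 70 µM; nearly all actives have a fitted effect of over 45% in size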
How it was run: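 HepG2-AhR-luc (HG2L7.5c1) cells, 4000/well, treated 24 h at 37 C with compound; viability measured as CellTiter-Fluor fluorescence after 30 min in the same wells as the luciferase read.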

[4] = molecular target: Peroxisome proliferator-activated receptor gamma (Homo sapiens) (UniProt P37231); experiment: qHTS assay to identify small molecule agonists of the peroxisome proliferator-activated receptor gamma (PPARg) signaling pathway (AID 743094; active means well fitted activation curve with a large enough effect in the signal ratio in the repeat runs, not every such curve was filed as active; the % refers to the signal ratio)
Chain of Peroxisome proliferator-activated receptor gamma (Homo sapiens) (P37231 whole entry, looked up): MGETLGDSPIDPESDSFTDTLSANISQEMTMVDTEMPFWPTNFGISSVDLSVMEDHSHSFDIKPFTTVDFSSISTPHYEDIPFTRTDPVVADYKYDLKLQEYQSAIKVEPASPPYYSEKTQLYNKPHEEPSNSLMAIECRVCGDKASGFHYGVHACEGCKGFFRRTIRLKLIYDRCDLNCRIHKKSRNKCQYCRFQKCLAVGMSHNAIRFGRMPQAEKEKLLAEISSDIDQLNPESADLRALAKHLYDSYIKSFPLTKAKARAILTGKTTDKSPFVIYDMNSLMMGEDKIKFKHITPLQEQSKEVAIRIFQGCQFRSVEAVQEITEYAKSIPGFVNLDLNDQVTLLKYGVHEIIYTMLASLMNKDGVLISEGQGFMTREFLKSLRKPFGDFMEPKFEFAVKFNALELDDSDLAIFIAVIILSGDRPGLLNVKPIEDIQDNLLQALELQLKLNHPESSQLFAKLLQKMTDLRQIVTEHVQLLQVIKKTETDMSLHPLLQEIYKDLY
How it was run: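 Beta-lactamase FRET fluorescence was the read-out after a 1 h room-temperature substrate step, following 17 h compound treatment at 37C of HEK293H cells expressing a UAS-driven bla reporter responsive to PPARg.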

[5] = qHTS assay to identify small molecule phospholipidosis (PLD) inducers (AID 1259344; active means well fitted curve in the direction sought with a large enough effect; an effect the other way counts as inactive or inconclusive)
How it was run: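 HepG2 cells, 900/well, treated with compound plus LipidTOX Red for 24 h at 37 C; amiodarone positive and DMSO negative controls. Fixed with paraformaldehyde/Hoechst, then high-content imaging scored LipidTOX pit count and integrated intensity per well and per cell.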
On the % scale 0 is the no-effect control and ±100 the full control effect.

Cc1cccc(C)c1N(CCCc1cccnc1)C(=O)C(C)N (stereo not given)
inactive: Potency [1] | Potency [2] | Potency [3] | Potency [4] | PLD induction [5] -1.49% [at 1.53 µM]

NC[C@@H]1O[C@H](O[C@H]2[C@@H](O)[C@H](O[C@@H]3[C@@H](O)[C@H](N)C[C@H](N)[C@H]3O[C@H]3O[C@H](CO)[C@@H](O)[C@H](O)[C@H]3N)O[C@@H]2CO)[C@H](N)[C@@H](O)[C@@H]1O
inactive: Potency [1] | Potency [2] | Potency [3] | Potency [4] | Potency [5]

O=C(Cn1c(=O)sc2ccc(Cl)cc21)N1CCN(CCO)CC1
inactive: Potency [1] | Potency [2] | Potency [3] | Potency [4] | PLD induction [5] 3.19% [at 7.66 µM]

CCCCCCCCCCCCCCCCCC(=O)OCCO
inactive: Potency [1] | Potency [2] | Potency [3] | Potency [4] | Potency [5]

C=C1CC2C3CCC4=CC(=O)C=C[C@]4(C)[C@@]3(F)[C@@H](O)C[C@]2(C)[C@@]1(O)C(=O)COC(C)=O (stereo not given in full)
inactive: Potency [1] | Potency [2] | Potency [3] | Potency [4] | PLD induction [5] -8.32% [at 7.66 µM]

C[N+](C)(CCCCCC[N+](C)(C)C1c2ccccc2-c2ccccc21)C1c2ccccc2-c2ccccc21
inactive: Potency [1] | Potency [2] | Potency [3] | Potency [4] | Potency [5]

O=C(O)c1ccc(OCCn2ccnc2)cc1
inactive: Potency [1] | Potency [2] | Potency [3] | Potency [4] | Potency [5]

CCCCCCCCCCCCCCCC(=O)OC[C@@H](COP(=O)([O-])OCC[N+](C)(C)C)OC(=O)CCCCCCCCCCCCCCC
inactive: Potency [1] | Potency [2] | Potency [3] | Potency [4] | PLD induction [5] -0.903% [at 1.53 µM]

Cc1nnc(C(C)C)n1C1C[C@H]2CC[C@@H](C1)N2CC[C@H](NC(=O)C1CCC(F)(F)CC1)c1ccccc1 (stereo not given in full)
inactive: Potency [1] | Potency [2] | Potency [3] | Potency [4] | PLD induction [5] -2.27% [at 7.66 µM]

CC1(C)S[C@@H]2[C@H](NC(=O)Cc3ccccc3)C(=O)N2[C@H]1C(=O)O
inactive: Potency [1] | Potency [2] | Potency [3] | Potency [4] | Potency [5]

Nc1ccn(C[C@@H](CO)OCP(=O)(O)O)c(=O)n1
inactive: Potency [1] | Potency [2] | Potency [3] | Potency [4] | PLD induction [5] -2.23% [at 7.66 µM]

CN=C(NC)NCc1ccccc1
inactive: Potency [1] | Potency [2] | Potency [3] | Potency [4] | Potency [5]

CCCCCC(O)/C=C/C=O (stereo not given)
inactive: Potency [1] | Potency [2] | Potency [3] | Potency [4] | Potency [5]

NCCC[C@H](N)CC(=O)N[C@H]1CNC(=O)[C@H]([C@H]2C[C@H](O)NC(N)=N2)NC(=O)/C(=C/NC(N)=O)NC(=O)[C@H](CO)NC(=O)[C@H](CO)NC1=O (β3hOrn-[Dap]SS[ΔAla(Z-3-ureido)][X5]; lactam 1-C)
inactive: Potency [1] | Potency [2] | Potency [3] | Potency [4] | Potency [5]

O=P(O)(O)OC(Cn1cncn1)(Cn1cncn1)c1ccc(F)cc1F
inactive: Potency [1] | Potency [2] | Potency [3] | Potency [4] | Potency [5]

CCC(C)(C)OC(=O)N[C@@H](Cc1c[nH]c2ccccc12)C(=O)N[C@@H](CCSC)C(=O)N[C@@H](CC(=O)O)C(=O)N[C@@H](Cc1ccccc1)C(N)=O
inactive: Potency [1] | Potency [2] | Potency [3] | Potency [4] | Potency [5]

CS(=O)(=O)NC(=O)CCC/C=C\C[C@H]1C(=O)C[C@@H](O)[C@@H]1/C=C/[C@H](O)COc1ccccc1
inactive: Potency [1] | Potency [2] | Potency [3] | Potency [4] | Potency [5]

CN(CCO)CC(O)Cn1cnc2c1c(=O)n(C)c(=O)n2C (stereo not given) (tested in a mixture with another compound)
inactive: Potency [1] | Potency [2] | Potency [3] | Potency [4] | Potency [5]

COc1cc(Br)c(C[N+]2(CCOCCC3CCC4CC3C4(C)C)CCOCC2)cc1OC (stereo not given)
inactive: Potency [1] | Potency [2] | Potency [3] | Potency [4] | Potency [5]

OCC(O)COc1ccc(Cl)cc1 (stereo not given)
inactive: Potency [1] | Potency [2] | Potency [3] | Potency [4] | Potency [5]

COC1=C(C(=O)O)N2C(=O)[C@@H](NC(=O)[C@H](N)C3=CCC=CC3)[C@H]2SC1
inactive: Potency [1] | Potency [2] | Potency [3] | Potency [4] | Potency [5]

O=P(O)(O)C(Sc1ccc(Cl)cc1)P(=O)(O)O
inactive: Potency [1] | Potency [2] | Potency [3] | Potency [4] | Potency [5]
